Inconclusive results are not listed. Activity calls are given as the source filed them. The calls were made as follows: active = hit-call score of the fitted dose curve at least 0.9, where 1 is the maximum; inconclusive = response in the unintended direction; inactive = score below 0.9.
Assay: Tanguay_ZF_120hpf_PIG_legacy: (Legacy) Oregon State University Tanguay Lab 120 Hour Post-fertilization zebrafish Assay for Pigmentation Malformation (AID 2283650);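 also: dechorionated Tropical 5D zebrafish embryos exposed singly from 6 to 120 hpf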
Experimental: Tanguay_ZF_120hpf_legacy is a whole embryo, multiplexed endpoint assay using zebrafish larvae exposed for 120 hours post fertilization on a 96-well plate.Tanguay_ZF_120hpf_PIG_legacy is one of one assay component(s) measured or calculated from the Tanguay_ZF_120hpf_legacy assay. It is designed to make measurements of zebrafish development as detected with brightfield microscopy of developing zebrafish embryos.Data from the assay component Tanguay_ZF_120hpf_PIG_legacy was analyzed into 1 assay endpoints. This assay endpoint, Tanguay_ZF_120hpf_PIG_legacy, was analyzed in the positive analysis fitting direction relative to DMSO as the negative control and baseline of activity. Using a type of morphology reporter, gain-of-signal activity can be used to understand changes in developmentals as they relate to the whole embryo. To generalize the intended target to other relatable targets, this assay endpoint is annotated to the zebrafish development intended target family, where the subfamily is embryonic pigmentation.
Zebrafish husbandry: Tropical 5D wild-type adult zebrafish were housed in at an approximate density of 1000 per 100 gallon tank at the Sinnhuber Aquatic Research Laboratory, Oregon State University, Corvallis, OR. Each tank was kept at standard laboratory conditions of 28C on a 14-h light/10-h dark photoperiod in fish water consisting of reverse osmosis water supplemented with a commercially available salt (Instant Ocean). Spawning funnels were placed into the tanks the night prior, and embryos were collected and staged. To increase bioavailability, the chorion was enzymatically removed using pronase (63.6mg/ml, >/= 3.5U/mg, Sigma-Aldrich: P5147) at 4 hours post fertilization (hpf) using a custom automated dechorionator.Chemical exposures: Six hpf dechorionated embryos were placed 1 embryo per well in a 96-well plate prefilled with 90 ul of EM using automated embryo placement systems (AEPS). Ten microliters of each row of dilution plate 2 was added to 2 exposure plates. The final DMSO concentration used was 0.64% (vol/vol). Thirty-two embryos were also exposed to 5uM trimethyltin chloride (positive control). Plates were sealed to prevent evaporation and foil covered to reduce light exposure and kept in a 28C incubator. Embryos were statically exposed until 120 hpf. At 24 hpf, embryos were assessed for photomotor response using a custom photomotor response analysis tool (PRAT) and for developmental toxicity endpoints (MO24: mortality at 24 hpf, DP: developmental progression, SM: spontaneous movement, and NC: notochord distortion). At 120 hpf, locomotor activity was measured using Viewpoint Zebralab and assessed for 18 endpoints. Zebrafish acquisition and analysis program (ZAAP), a custom program designed to inventory, acquire, and manage zebrafish data, was used to collect developmental endpoints as either present or absent (i.e., binary responses were recorded). If mortality occurred for an embryo (at either 24 or 120 hpf), the non-mortality endpoints were not measured.

Compound | outcome | AC50
Clc1ccc(Cl)cc1 | inactive | 
O=C(O)C(F)(F)C(F)(F)C(F)(F)C(F)(F)C(F)(F)C(F)(F)C(F)(F)C(F)(F)F | inactive | 
CC(C)(c1ccccc1)c1ccc(O)cc1 | inactive | 
Clc1ccc(C(c2ccccc2Cl)C(Cl)(Cl)Cl)cc1 (stereo not given) | inactive | 
O=S(=O)(O)C(F)(F)C(F)(F)C(F)(F)C(F)(F)C(F)(F)C(F)(F)F | inactive | 
O=C(NC(=O)c1cc(F)c(F)cc1Cl)Nc1cc(F)ccc1N1CCC(C(=O)O)CC1 | inactive | 
CCSC(=O)N(CC)C1CCCCC1 | inactive | 
CCC(C)(c1ccc(O)cc1)c1ccc(O)cc1 |  | 43.2 µM (active)
CC(c1ccc(O)cc1)(c1ccc(O)cc1)c1ccc(O)cc1 | inactive | 
CN(C)CCO | inactive | 
COc1ccc(O)c(C(C)(C)C)c1 | inactive | 
CC1=C2C[C@H]3[C@@H](CC=C4C[C@@H](O)CC[C@@]43C)[C@@H]2CC[C@]12O[C@@H]1C[C@H](C)CN[C@H]1[C@H]2C |  | 20 µM (active)
Cc1ccccc1O | inactive | 
Cc1cccc([N+](=O)[O-])c1 | inactive | 
C[C@]12CCC(=O)C=C1CC[C@@H]1[C@@H]2CC[C@@]2(C)[C@H]1CC[C@]2(C)O | inactive | 
COS(=O)(=O)OC | inactive | 
CCCCCCCCCc1ccc(O)cc1 | inactive | 
Cc1cccc(C)c1N | inactive | 
CC(C)(O)C(=O)Nc1ccc([N+](=O)[O-])c(C(F)(F)F)c1 | inactive | 
Oc1ccc(C(c2ccc(O)cc2)(C(F)(F)F)C(F)(F)F)cc1 |  | 56.9 µM (active)

Compound | outcome | AC50
O=C(O)C(F)(F)C(F)(F)C(F)(F)C(F)(F)C(F)(F)C(F)(F)C(F)(F)C(F)(F)C(F)(F)F | inactive | 
CCCCCCOC(=O)c1ccccc1C(=O)OCCCCCC | inactive | 
C=CC(=O)NCNC(=O)C=C | inactive | 
O=S(=O)(O)C(F)(F)C(F)(F)C(F)(F)C(F)(F)F | inactive | 
CCOCCOC(C)=O | inactive | 
NS(=O)(=O)C(F)(F)C(F)(F)C(F)(F)C(F)(F)C(F)(F)C(F)(F)C(F)(F)C(F)(F)F | inactive | 
O=NN(c1ccccc1)c1ccccc1 | inactive | 
Cc1ccccc1[N+](=O)[O-] | inactive | 
CO/C=C(/C(=O)OC)c1ccccc1COc1cccc(C(F)(F)F)n1 |  | 19.7 µM (active)
Oc1c(Cl)c(Cl)c(Cl)c(Cl)c1Cl | inactive | 
CCCN(CCC)N=O | inactive | 
Oc1ccc(Cl)cc1Cl | inactive | 
Cc1cc(-c2ccc(N)c(C)c2)ccc1N | inactive | 
O=C(O)C(F)(F)C(F)(F)C(F)(F)C(F)(F)C(F)(F)F | inactive | 
CCOC(=O)C(O)(c1ccc(Cl)cc1)c1ccc(Cl)cc1 | inactive | 
CCNc1nc(NC(C)C)nc(SC)n1 | inactive | 
Cc1cc(O)ccc1Cl | inactive | 
CCC(C)c1cc([N+](=O)[O-])cc([N+](=O)[O-])c1O (stereo not given) | inactive | 
CCOP(=S)(OCC)SCSC(C)(C)C | inactive | 
Cc1ccccc1CO[C@@H]1C[C@@]2(C(C)C)CC[C@]1(C)O2 | inactive | 
